Here are results for ten molecules from PubChem BioAssay (NCI).

A short description of experiment [1]: NCI Yeast Anticancer Drug Screen. Data for the rad50 strain (AID 155).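 Note: 0% = growth of vehicle-only cultures of the same strain.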 The note with it: S. cerevisiae rad50 strain growth inhibition, stronger effect = higher value. The gist of the method:
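DNA repair mutant yeast, compound exposure, growth read-out; inhibition is taken relative to vehicle.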

Experiment [2] is described as follows: NCI Yeast Anticancer Drug Screen. Data for the mec2-1 strain (AID 157). The note with it: S. cerevisiae mec2-1 strain, stronger effect = higher value. The gist of the method: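 Each compound was tested on mec2-1 yeast, a strain altered in DNA damage repair or cell cycle control. Growth inhibition is reported relative to vehicle.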
Experiment [3] in a line: NCI Yeast Anticancer Drug Screen. Data for the sgs1 mgt1 strain (AID 161).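 Note: 0% = growth of cultures given vehicle only.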 The note with it: S. cerevisiae sgs1 mgt1 strain, stronger effect = higher value. In a few lines: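 Mutant yeast exposed to compound; growth scored against vehicle-only wells.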
Experiment [4] in a line: NCI Yeast Anticancer Drug Screen. Data for the cln2 rad14 strain (AID 165).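 Note: 0% = growth equal to vehicle treated cultures.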 The note with it: S. cerevisiae cln2 rad14 strain, stronger effect = higher value. In a few lines:
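Test compounds were added to cln2 rad14 yeast cultures; inhibition of growth was then determined by comparison with vehicle treatment.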

Experiment [5] is described as follows: NCI Yeast Anticancer Drug Screen. Data for the bub3 strain (AID 167). The note with it: S. cerevisiae bub3 mutant strain, stronger effect = higher value. In a few lines:
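In this screen, a yeast mutant lacking normal mitotic checkpoint function is challenged with compound. Relative growth versus vehicle gives the inhibition value.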

A short description of experiment [6]: NCI Yeast Anticancer Drug Screen. Data for the mlh1 rad18 strain (AID 175). The note with it: S. cerevisiae mlh1 rad18 strain growth inhibition, stronger effect = higher value. In a few lines:
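Inhibition values reflect reduced growth of mutant yeast versus vehicle-treated controls following compound exposure; the mutations affect DNA damage repair.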

The mark [7] stands for this setting: at 5.0 µM (retest, dose inferred, filed as 0.5).
Where [8] appears, read: at 50.0 µM (retest, dose inferred, filed as 5.0).

Compounds without any hit were thinned out: in the full panel of roughly 79,000, 15% have a hit. A number with no mark means an inactive call. Active and inactive are the calls of the source. Cut-off read from the data, not from the text of the source: active = growth inhibition above about 70%; inactive = the rest.

With `CCCCCCCCCCCOc1cccc(N2C(N)=NC(N)=NC2(C)C)c1`, the growth inhibition in experiment [1] (setting [7]) is 99% (active); in experiment [1] (setting [8]), 91% (active); in experiment [1] (at 50.0 µM), 98.8% (active); in experiment [2] (setting [7]), 99% (active); in experiment [2] (setting [8]) it was 96% (active); in experiment [2] (at 50.0 µM) it was 99.5% (active). Further, the growth inhibition in experiment [3] (setting [7]) was 99% (active); in experiment [3] (setting [8]) it was 96% (active); in experiment [3] (at 50.0 µM), 98.6% (active); in experiment [4] (setting [7]), 98% (active); in experiment [4] (setting [8]) it was 90% (active); in experiment [4] (at 50.0 µM), 58.5%. For the same molecule, the growth inhibition in experiment [5] (setting [7]) is 98% (active); in experiment [5] (setting [8]), 96% (active); in experiment [5] (at 50.0 µM), 99.1% (active); in experiment [6] (setting [7]) it was 99% (active); in experiment [6] (setting [8]), 95% (active); in experiment [6] (at 50.0 µM), 98.7% (active).

Take `Cc1c(C(=O)O)nc(C(Br)(Br)Br)[nH]c1=O`: the growth inhibition in experiment [1] (setting [7]) is 6%; in experiment [1] (setting [8]), 8%; in experiment [1] (at 50.0 µM), 54.2%; in experiment [2] (setting [7]), 20%; in experiment [2] (setting [8]), 17%; in experiment [2] (at 50.0 µM), 4.85%. For the same molecule, the growth inhibition in experiment [3] (setting [7]) is 2%; in experiment [3] (setting [8]) it was 26%; in experiment [3] (at 50.0 µM) it was 71.3% (active); in experiment [4] (setting [7]) it was 1%; in experiment [4] (setting [8]) it was 0%; in experiment [4] (at 50.0 µM), 14.7%. The growth inhibition was 4% in experiment [5] (setting [7]); 2% in experiment [5] (setting [8]); 1.5% in experiment [5] (at 50.0 µM); 6% in experiment [6] (setting [7]); 27% in experiment [6] (setting [8]); 53% in experiment [6] (at 50.0 µM).

Turning to `OC1CC2OC2C1O` (stereo not given), the growth inhibition in experiment [1] (setting [7]) is -2%; in experiment [1] (setting [8]), 3%; in experiment [1] (at 50.0 µM), -6.25%; in experiment [2] (setting [7]), -5%; in experiment [2] (setting [8]), 3%; in experiment [2] (at 50.0 µM) it was 3.75%. For the same molecule, the growth inhibition is -2% in experiment [3] (setting [7]); 1% in experiment [3] (setting [8]); -4.95% in experiment [3] (at 50.0 µM); -1% in experiment [4] (setting [7]); -1% in experiment [4] (setting [8]); 69.6% in experiment [4] (at 50.0 µM). The growth inhibition was 2% in experiment [5] (setting [7]); 7% in experiment [5] (setting [8]); 18.6% in experiment [5] (at 50.0 µM); -1% in experiment [6] (setting [7]); 2% in experiment [6] (setting [8]); -11.4% in experiment [6] (at 50.0 µM).

As for `CCOC(=O)c1ccc(-n2c(C)nc3ccc(Br)cc3c2=O)cc1`, the growth inhibition in experiment [1] (setting [7]) was -4%; in experiment [1] (setting [8]), -6%; in experiment [1] (at 50.0 µM), 53%; in experiment [2] (setting [7]) it was -1%; in experiment [2] (setting [8]) it was -7%; in experiment [2] (at 50.0 µM), 61.6%. Moreover, the growth inhibition in experiment [3] (setting [7]) was -4%; in experiment [3] (setting [8]), -7%; in experiment [3] (at 50.0 µM), 40%; in experiment [4] (setting [7]), 0%; in experiment [4] (setting [8]), -6%; in experiment [4] (at 50.0 µM) it was 64.5%. Further, the growth inhibition is 1% in experiment [5] (setting [7]); -1% in experiment [5] (setting [8]); 77.6% (active) in experiment [5] (at 50.0 µM); -2% in experiment [6] (setting [7]); -6% in experiment [6] (setting [8]); 74.8% (active) in experiment [6] (at 50.0 µM).

Turning to `O=C1C=CC(=O)C(c2ccc(Cl)cc2)=C1`, the growth inhibition in experiment [1] (setting [7]) was 45%; in experiment [1] (setting [8]) it was 96% (active); in experiment [1] (at 50.0 µM), 90.8% (active); in experiment [2] (setting [7]), 54%; in experiment [2] (setting [8]) it was 97% (active); in experiment [2] (at 50.0 µM), 93% (active). Moreover, the growth inhibition is 33% in experiment [3] (setting [7]); 99% (active) in experiment [3] (setting [8]); 92.8% (active) in experiment [3] (at 50.0 µM); 40% in experiment [4] (setting [7]); 99% (active) in experiment [4] (setting [8]); 91.5% (active) in experiment [4] (at 50.0 µM). Besides, the growth inhibition is 44% in experiment [5] (setting [7]); 97% (active) in experiment [5] (setting [8]); 92% (active) in experiment [5] (at 50.0 µM); 32% in experiment [6] (setting [7]); 98% (active) in experiment [6] (setting [8]); 90.8% (active) in experiment [6] (at 50.0 µM).

For the molecule `O=[N+]([O-])/C(Cl)=C(/C(Cl)=C(Cl)Cl)N1CCCCC1`, the growth inhibition in experiment [1] (setting [7]) is -3%; in experiment [1] (setting [8]), 16%; in experiment [1] (at 50.0 µM), 28.6%; in experiment [2] (setting [7]), 8%; in experiment [2] (setting [8]) it was 25%; in experiment [2] (at 50.0 µM), 11.7%. The growth inhibition in experiment [3] (setting [7]) is 14%; in experiment [3] (setting [8]), 27%; in experiment [3] (at 50.0 µM) it was 34.1%; in experiment [4] (setting [7]), 13%; in experiment [4] (setting [8]), 22%; in experiment [4] (at 50.0 µM), 1.5%. The growth inhibition in experiment [5] (setting [7]) is 22%; in experiment [5] (setting [8]), 34%; in experiment [5] (at 50.0 µM) it was 23.6%; in experiment [6] (setting [7]), 2%; in experiment [6] (setting [8]), 27%; in experiment [6] (at 50.0 µM) it was 43.1%.

Consider `C[n+]1c(-c2ccc(/C=N\Nc3nnc(S)n3/N=C/c3ccc(-c4cn5ccccc5[n+]4C)cc3)cc2)cn2ccccc21`, for which the growth inhibition in experiment [1] (setting [7]) is 7%; in experiment [1] (setting [8]), 98% (active); in experiment [1] (at 50.0 µM) it was 94.5% (active); in experiment [2] (setting [7]), -16%; in experiment [2] (setting [8]), 96% (active); in experiment [2] (at 50.0 µM), 92.9% (active). For the same molecule, the growth inhibition is 3% in experiment [3] (setting [7]); 97% (active) in experiment [3] (setting [8]); 95.8% (active) in experiment [3] (at 50.0 µM); 4% in experiment [4] (setting [7]); 94% (active) in experiment [4] (setting [8]); 92.1% (active) in experiment [4] (at 50.0 µM). The growth inhibition in experiment [5] (setting [7]) was 29%; in experiment [5] (setting [8]) it was 98% (active); in experiment [5] (at 50.0 µM) it was 93% (active); in experiment [6] (setting [7]), 10%; in experiment [6] (setting [8]) it was 97% (active); in experiment [6] (at 50.0 µM), 96.8% (active).

For the molecule `COC(=O)/C=C(\C)Nc1ccc(Cc2ccc(Br)cc2)cc1`, the growth inhibition in experiment [1] (setting [7]) is -4%; in experiment [1] (setting [8]) it was 98% (active); in experiment [1] (at 50.0 µM), 97.5% (active); in experiment [2] (setting [7]), -13%; in experiment [2] (setting [8]), 99% (active); in experiment [2] (at 50.0 µM), 96.8% (active). Besides, the growth inhibition was -8% in experiment [3] (setting [7]); 99% (active) in experiment [3] (setting [8]); 97.8% (active) in experiment [3] (at 50.0 µM); 0% in experiment [4] (setting [7]); 99% (active) in experiment [4] (setting [8]); 92.9% (active) in experiment [4] (at 50.0 µM). Besides, the growth inhibition in experiment [5] (setting [7]) was -5%; in experiment [5] (setting [8]), 98% (active); in experiment [5] (at 50.0 µM) it was 94% (active); in experiment [6] (setting [7]), -4%; in experiment [6] (setting [8]), 99% (active); in experiment [6] (at 50.0 µM) it was 98% (active).

Consider `C(=N\N=C\c1ccc2c(c1)OCO2)/c1ccc2c(c1)OCO2`, for which the growth inhibition is 2% in experiment [1] (setting [7]); 4% in experiment [1] (setting [8]); 3.1% in experiment [1] (at 50.0 µM); 3% in experiment [2] (setting [7]); 2% in experiment [2] (setting [8]); -4.3% in experiment [2] (at 50.0 µM). For the same molecule, the growth inhibition in experiment [3] (setting [7]) is 0%; in experiment [3] (setting [8]), 6%; in experiment [3] (at 50.0 µM) it was -3.7%; in experiment [4] (setting [7]), -32%; in experiment [4] (setting [8]), -6%; in experiment [4] (at 50.0 µM), 75.9% (active). Also, the growth inhibition is 3% in experiment [5] (setting [7]); 1% in experiment [5] (setting [8]); 3.9% in experiment [5] (at 50.0 µM); 10% in experiment [6] (setting [7]); 21% in experiment [6] (setting [8]); 6.45% in experiment [6] (at 50.0 µM).

As for `O=C1OC(c2ccccc2)(c2ccccc2)Cc2ccccc21`, the growth inhibition in experiment [1] (setting [7]) was -4%; in experiment [1] (setting [8]), 20%; in experiment [1] (at 50.0 µM), 94% (active); in experiment [2] (setting [7]) it was -9%; in experiment [2] (setting [8]), -4%; in experiment [2] (at 50.0 µM), 96% (active). The growth inhibition in experiment [3] (setting [7]) was -7%; in experiment [3] (setting [8]) it was -16%; in experiment [3] (at 50.0 µM), 91% (active); in experiment [4] (setting [7]), -4%; in experiment [4] (setting [8]), 7%; in experiment [4] (at 50.0 µM), 91.3% (active). Also, the growth inhibition is -27% in experiment [5] (setting [7]); -13% in experiment [5] (setting [8]); 90.8% (active) in experiment [5] (at 50.0 µM); -21% in experiment [6] (setting [7]); 8% in experiment [6] (setting [8]); 94.8% (active) in experiment [6] (at 50.0 µM).
